# Experiments:
# Assay in all cases: SPOT peptide array binding signal intensity (averaged, normalized) (arbitrary units (background-subtracted, floor 0; scale differs between SH3 domains)); higher = stronger binding of the SH3 domain to the peptide
# AgAbp1 = molecular target: AgAbp1
# How it was run: (§1)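 Cellulose membranes carried synthetic 15-mer peptides with cysteines swapped for serines. These were incubated overnight at 4°C with 10 μg/ml of GST-fused SH3 domains from four yeast species in TBS-based blocking buffer. Binding signal, detected with anti-GST antibody and quantified in Genespotter, is the normalized, background-subtracted spot intensity averaged over replicates, in arbitrary units specific to each domain.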
# AgBbc1 = molecular target: AgBbc1
# How it was run: as §1
# AgBem1-D1 = molecular target: AgBem1-D1
# How it was run: as §1
# AgBzz1-D1 = molecular target: AgBzz1-D1
# How it was run: as §1
# AgBzz1-D2 = molecular target: AgBzz1-D2
# How it was run: as §1
# AgCyk3 = molecular target: AgCyk3
# How it was run: as §1
# AgFus1 = molecular target: AgFus1
# How it was run: as §1
# AgHof1 = molecular target: AgHof1
# How it was run: as §1
# AgHse1 = molecular target: AgHse1
# How it was run: as §1
# AgLsb1 = molecular target: AgLsb1
# How it was run: as §1
# AgLsb4 = molecular target: AgLsb4
# How it was run: as §1
# AgMyo5 = molecular target: AgMyo5
# How it was run: as §1
# AgNbp2 = molecular target: AgNbp2
# How it was run: as §1
# AgRvs167 = molecular target: AgRvs167
# How it was run: as §1
# AgSho1 = molecular target: AgSho1
# How it was run: as §1
# AgSla1-D1-D2 = molecular target: AgSla1-D1-D2
# How it was run: as §1
# AgSla1-D3 = molecular target: AgSla1-D3
# How it was run: as §1
# CaAbp1-D1 = molecular target: CaAbp1-D1
# How it was run: as §1
# CaAbp1-D2 = molecular target: CaAbp1-D2
# How it was run: as §1
# CaBbc1 = molecular target: CaBbc1
# How it was run: as §1
# CaBem1-D1 = molecular target: CaBem1-D1
# How it was run: as §1
# CaBzz1-D1 = molecular target: CaBzz1-D1
# How it was run: as §1
# CaBzz1-D2 = molecular target: CaBzz1-D2
# How it was run: as §1
# CaCyk3 = molecular target: CaCyk3
# How it was run: as §1
# CaFus1 = molecular target: CaFus1
# How it was run: as §1
# CaHof1 = molecular target: CaHof1
# How it was run: as §1
# CaHse1 = molecular target: CaHse1
# How it was run: as §1
# CaLsb1 = molecular target: CaLsb1
# How it was run: as §1
# CaLsb4 = molecular target: CaLsb4
# How it was run: as §1
# CaMyo5 = molecular target: CaMyo5
# How it was run: as §1
# CaNbp2 = molecular target: CaNbp2
# How it was run: as §1
# CaRvs167 = molecular target: CaRvs167
# How it was run: as §1
# CaRvs167-3 = molecular target: CaRvs167-3
# How it was run: as §1
# CaSho1 = molecular target: CaSho1
# How it was run: as §1
# CaSla1-D1-D2 = molecular target: CaSla1-D1-D2
# How it was run: as §1
# CaSla1-D3 = molecular target: CaSla1-D3
# How it was run: as §1
# ScAbp1 = molecular target: ScAbp1
# How it was run: as §1
# ScBbc1 = molecular target: ScBbc1
# How it was run: as §1
# ScBem1-D1 = molecular target: ScBem1-D1
# How it was run: as §1
# ScBzz1-D1 = molecular target: ScBzz1-D1
# How it was run: as §1
# ScBzz1-D2 = molecular target: ScBzz1-D2
# How it was run: as §1
# ScCyk3 = molecular target: ScCyk3
# How it was run: as §1
# ScFus1 = molecular target: ScFus1
# How it was run: as §1
# ScHof1 = molecular target: ScHof1
# How it was run: as §1
# ScHse1 = molecular target: ScHse1
# How it was run: as §1
# ScLsb1 = molecular target: ScLsb1
# How it was run: as §1
# ScLsb2 = molecular target: ScLsb2
# How it was run: as §1
# ScLsb3 = molecular target: ScLsb3
# How it was run: as §1
# ScLsb4 = molecular target: ScLsb4
# How it was run: as §1
# ScMyo3 = molecular target: ScMyo3
# How it was run: as §1
# ScMyo5 = molecular target: ScMyo5
# How it was run: as §1
# ScNbp2 = molecular target: ScNbp2
# How it was run: as §1
# ScPex13 = molecular target: ScPex13
# How it was run: as §1
# ScRvs167 = molecular target: ScRvs167
# How it was run: as §1
# ScSho1 = molecular target: ScSho1
# How it was run: as §1
# ScSla1-D1-D2 = molecular target: ScSla1-D1-D2
# How it was run: as §1
# ScSla1-D3 = molecular target: ScSla1-D3
# How it was run: as §1
# SpAbp1-D1 = molecular target: SpAbp1-D1
# How it was run: as §1
# SpBbc1 = molecular target: SpBbc1
# How it was run: as §1
# SpBzz1-D1 = molecular target: SpBzz1-D1
# How it was run: as §1
# SpBzz1-D2 = molecular target: SpBzz1-D2
# How it was run: as §1
# SpCyk3 = molecular target: SpCyk3
# How it was run: as §1
# SpHof1 = molecular target: SpHof1
# How it was run: as §1
# SpHof1-2 = molecular target: SpHof1-2
# How it was run: as §1
# SpHof1-3 = molecular target: SpHof1-3
# How it was run: as §1
# SpHse1 = molecular target: SpHse1
# How it was run: as §1
# SpLsb1 = molecular target: SpLsb1
# How it was run: as §1
# SpLsb4 = molecular target: SpLsb4
# How it was run: as §1
# SpMyo1 = molecular target: SpMyo1
# How it was run: as §1
# SpNbp2 = molecular target: SpNbp2
# How it was run: as §1
# SpPex13 = molecular target: SpPex13
# How it was run: as §1
# SpRvs167 = molecular target: SpRvs167
# How it was run: as §1
# SpSla1-D1-D2 = molecular target: SpSla1-D1-D2
# How it was run: as §1
# SpSla1-D3 = molecular target: SpSla1-D3
# How it was run: as §1
binder,measurement,setting,value
STPQTMRQAPKRPDA,SPOT peptide array binding signal intensity,AgAbp1,≤ 0
same,SPOT peptide array binding signal intensity,AgBbc1,206
same,SPOT peptide array binding signal intensity,AgBem1-D1,540
same,SPOT peptide array binding signal intensity,AgBzz1-D1,10
same,SPOT peptide array binding signal intensity,AgBzz1-D2,20
same,SPOT peptide array binding signal intensity,AgCyk3,≤ 0
same,SPOT peptide array binding signal intensity,AgFus1,34.5
same,SPOT peptide array binding signal intensity,AgHof1,10.5
same,SPOT peptide array binding signal intensity,AgHse1,122
same,SPOT peptide array binding signal intensity,AgLsb1,6.5
same,SPOT peptide array binding signal intensity,AgLsb4,≤ 0
same,SPOT peptide array binding signal intensity,AgMyo5,6
same,SPOT peptide array binding signal intensity,AgNbp2,1030
same,SPOT peptide array binding signal intensity,AgRvs167,0.833
same,SPOT peptide array binding signal intensity,AgSho1,25
same,SPOT peptide array binding signal intensity,AgSla1-D1-D2,4
same,SPOT peptide array binding signal intensity,AgSla1-D3,0.5
same,SPOT peptide array binding signal intensity,CaAbp1-D1,≤ 0
same,SPOT peptide array binding signal intensity,CaAbp1-D2,13
same,SPOT peptide array binding signal intensity,CaBbc1,1170
same,SPOT peptide array binding signal intensity,CaBem1-D1,174
same,SPOT peptide array binding signal intensity,CaBzz1-D1,532
same,SPOT peptide array binding signal intensity,CaBzz1-D2,105
same,SPOT peptide array binding signal intensity,CaCyk3,29
same,SPOT peptide array binding signal intensity,CaFus1,202
same,SPOT peptide array binding signal intensity,CaHof1,≤ 0
same,SPOT peptide array binding signal intensity,CaHse1,83
same,SPOT peptide array binding signal intensity,CaLsb1,0.5
same,SPOT peptide array binding signal intensity,CaLsb4,283
same,SPOT peptide array binding signal intensity,CaMyo5,88
same,SPOT peptide array binding signal intensity,CaNbp2,653
same,SPOT peptide array binding signal intensity,CaRvs167,28.8
same,SPOT peptide array binding signal intensity,CaRvs167-3,1
same,SPOT peptide array binding signal intensity,CaSho1,100
same,SPOT peptide array binding signal intensity,CaSla1-D1-D2,198
same,SPOT peptide array binding signal intensity,CaSla1-D3,225
same,SPOT peptide array binding signal intensity,ScAbp1,2.5
same,SPOT peptide array binding signal intensity,ScBbc1,49.5
same,SPOT peptide array binding signal intensity,ScBem1-D1,8.5
same,SPOT peptide array binding signal intensity,ScBzz1-D1,3
same,SPOT peptide array binding signal intensity,ScBzz1-D2,26
same,SPOT peptide array binding signal intensity,ScCyk3,≤ 0
same,SPOT peptide array binding signal intensity,ScFus1,39
same,SPOT peptide array binding signal intensity,ScHof1,≤ 0
same,SPOT peptide array binding signal intensity,ScHse1,72
same,SPOT peptide array binding signal intensity,ScLsb1,5.5
same,SPOT peptide array binding signal intensity,ScLsb2,5
same,SPOT peptide array binding signal intensity,ScLsb3,300
same,SPOT peptide array binding signal intensity,ScLsb4,35
same,SPOT peptide array binding signal intensity,ScMyo3,196
same,SPOT peptide array binding signal intensity,ScMyo5,72.5
same,SPOT peptide array binding signal intensity,ScNbp2,2290
same,SPOT peptide array binding signal intensity,ScPex13,339
same,SPOT peptide array binding signal intensity,ScRvs167,39.7
same,SPOT peptide array binding signal intensity,ScSho1,171
same,SPOT peptide array binding signal intensity,ScSla1-D1-D2,736
same,SPOT peptide array binding signal intensity,ScSla1-D3,540
same,SPOT peptide array binding signal intensity,SpAbp1-D1,≤ 0
same,SPOT peptide array binding signal intensity,SpBbc1,5
same,SPOT peptide array binding signal intensity,SpBzz1-D1,116
same,SPOT peptide array binding signal intensity,SpBzz1-D2,11
same,SPOT peptide array binding signal intensity,SpCyk3,6
same,SPOT peptide array binding signal intensity,SpHof1,25
same,SPOT peptide array binding signal intensity,SpHof1-2,38.8
same,SPOT peptide array binding signal intensity,SpHof1-3,≤ 0
same,SPOT peptide array binding signal intensity,SpHse1,190
same,SPOT peptide array binding signal intensity,SpLsb1,≤ 0
same,SPOT peptide array binding signal intensity,SpLsb4,384
same,SPOT peptide array binding signal intensity,SpMyo1,325
same,SPOT peptide array binding signal intensity,SpNbp2,266
same,SPOT peptide array binding signal intensity,SpPex13,51
same,SPOT peptide array binding signal intensity,SpRvs167,25.8
same,SPOT peptide array binding signal intensity,SpSla1-D1-D2,1.5
same,SPOT peptide array binding signal intensity,SpSla1-D3,182
TPTSGPPLLPPRNTM,SPOT peptide array binding signal intensity,SpBzz1-D2,1
same,SPOT peptide array binding signal intensity,SpCyk3,4.5
same,SPOT peptide array binding signal intensity,SpHof1,12.5
same,SPOT peptide array binding signal intensity,SpHof1-2,19
same,SPOT peptide array binding signal intensity,SpHof1-3,18.8
same,SPOT peptide array binding signal intensity,SpHse1,31.5
same,SPOT peptide array binding signal intensity,SpLsb1,1190
same,SPOT peptide array binding signal intensity,SpLsb4,6300
same,SPOT peptide array binding signal intensity,SpMyo1,156
same,SPOT peptide array binding signal intensity,SpNbp2,≤ 0
same,SPOT peptide array binding signal intensity,SpPex13,84.5
same,SPOT peptide array binding signal intensity,SpRvs167,2660
same,SPOT peptide array binding signal intensity,SpSla1-D1-D2,3
same,SPOT peptide array binding signal intensity,SpSla1-D3,4.5
VFQFQMPTTPISTKM,SPOT peptide array binding signal intensity,AgAbp1,≤ 0
same,SPOT peptide array binding signal intensity,AgBbc1,10
same,SPOT peptide array binding signal intensity,AgBem1-D1,132
same,SPOT peptide array binding signal intensity,AgBzz1-D1,22.5
same,SPOT peptide array binding signal intensity,AgBzz1-D2,9
same,SPOT peptide array binding signal intensity,AgCyk3,1
same,SPOT peptide array binding signal intensity,AgFus1,346
same,SPOT peptide array binding signal intensity,AgHof1,5
same,SPOT peptide array binding signal intensity,AgHse1,428
same,SPOT peptide array binding signal intensity,AgLsb1,2
same,SPOT peptide array binding signal intensity,AgLsb4,≤ 0
same,SPOT peptide array binding signal intensity,AgMyo5,14.8
same,SPOT peptide array binding signal intensity,AgNbp2,344
same,SPOT peptide array binding signal intensity,AgRvs167,1.33
same,SPOT peptide array binding signal intensity,AgSho1,251
same,SPOT peptide array binding signal intensity,AgSla1-D1-D2,1.5
same,SPOT peptide array binding signal intensity,AgSla1-D3,3
same,SPOT peptide array binding signal intensity,CaAbp1-D1,59
same,SPOT peptide array binding signal intensity,CaAbp1-D2,116
same,SPOT peptide array binding signal intensity,CaBbc1,34
same,SPOT peptide array binding signal intensity,CaBem1-D1,111
same,SPOT peptide array binding signal intensity,CaBzz1-D1,152
same,SPOT peptide array binding signal intensity,CaBzz1-D2,101
same,SPOT peptide array binding signal intensity,CaCyk3,13
same,SPOT peptide array binding signal intensity,CaFus1,820
same,SPOT peptide array binding signal intensity,CaHof1,0.5
same,SPOT peptide array binding signal intensity,CaHse1,303
same,SPOT peptide array binding signal intensity,CaLsb1,2.5
same,SPOT peptide array binding signal intensity,CaLsb4,407
same,SPOT peptide array binding signal intensity,CaMyo5,92.8

# Reference: the supplement of paper PMC4466140
